Screens (PubChem BioAssay)
Hits are enriched below; roughly 18% of the tested compounds scored in any of these assays.
DT40 TDP1 no CPT: qHTS for Inhibitors of human tyrosyl-DNA phosphodiesterase 1 (TDP1): qHTS in cells in absence of CPT. hit rate 15% among 420,000. AID 686978, 2013. DT40 Tdp1-/- hTDP1 cells, no CPT, ATP luminescence, 48 h. Potency, µM (highest dose often 46.2 µM), hits mostly inhibitors; also: nearly all actives have a fitted effect of over 55% in size
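A cellular qHTS used chicken DT40 cells lacking endogenous Tdp1 but carrying stably transfected human TDP1. Compounds were applied without camptothecin, and cell growth kinetics were judged by ATP-dependent luminescence after ≥48 hr.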
TDP1 cell CPT: DT40-hTDP1 cell growth loss with CPT | chicken DT40 Tdp1-/-;hTDP1 cells + 20 nM CPT, ATP luminescence, 48 h | Potency, µM (doses to about 46.2 µM), hits mostly inhibitors | hit rate 12% among 420,000 | AID 686979; also: nearly all actives have a fitted effect of over 55% in size
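Chicken DT40 Tdp1-/- cells stably complemented with human TDP1 were seeded at 400 cells/well in medium containing 20 nM camptothecin, exposed to pin-transferred compounds, and grown at 37 °C for at least 48 hr. Viability was read as ATP luminescence.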
IL-1B inflam inh: inhibitors of inflammasome signaling (IL-1 beta secretion) | THP-1 LPS/ATP IL-1B secretion, AlphaLISA, 16 h; hits give low values | activity change, % at 57.5 µM | hit rate 4.7% among 360,000 | AID 743279; in the data active = activity change below about -50%; inconclusive = mostly about -30% to -49%
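THP-1 cells pretreated 1 hr with compounds (up to 57.5 uM final), then stimulated with LPS (250 ng/mL final) plus ATP (1.25 mM final); secreted IL-1B measured by AlphaLISA after 16 hr, decreased signal indicating inhibition.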
VP16 counter: inhibits Gal4-VP16 luciferase reporter, ROR gamma counter-screen; Potency, µM (series often up to 53.6 µM), hits mostly inhibitors; Drosophila S2 Gal4-VP16 UAS-luciferase, luminescence, 20 h; hit rate 3.5% among 310,000;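 also: Gal4-VP16 expression switched on by copper sulfate through the metallothionein promoter; nearly all actives have a fitted effect of over 50% in size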
LDHA block: LDHA (human) enzyme inhibition; P00338; purified LDHA, NADH/diaphorase-resazurin fluorescence; hits give low values; activity change, % (values are at about 110 or 230 µM); hit rate 0.15% among 480,000; AID 1347041; in the data active = activity change below about -30%; inconclusive = mostly about -25% to -30%
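Human LDH5 (2 nM) was incubated with 0.06 mM NADH and 0.2 mM pyruvate for 5 min at room temperature in Tris pH 7.4. Remaining NADH was coupled through diaphorase/resazurin, and resorufin fluorescence was read at 0 and 20 min.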
RORgamma inh: ROR gamma (mouse) transcription inhibition. Drosophila S2 Gal4-RORgamma UAS-luciferase reporter, 20 h. Potency, µM (top dose mostly 53.6 µM), actives largely listed as inhibitors. hit rate 5.4% among 310,000. AID 2551; also: nearly all actives have a fitted effect of over 60% in size
Target sequence (P51450 whole entry, looked up, the tested form may be a part): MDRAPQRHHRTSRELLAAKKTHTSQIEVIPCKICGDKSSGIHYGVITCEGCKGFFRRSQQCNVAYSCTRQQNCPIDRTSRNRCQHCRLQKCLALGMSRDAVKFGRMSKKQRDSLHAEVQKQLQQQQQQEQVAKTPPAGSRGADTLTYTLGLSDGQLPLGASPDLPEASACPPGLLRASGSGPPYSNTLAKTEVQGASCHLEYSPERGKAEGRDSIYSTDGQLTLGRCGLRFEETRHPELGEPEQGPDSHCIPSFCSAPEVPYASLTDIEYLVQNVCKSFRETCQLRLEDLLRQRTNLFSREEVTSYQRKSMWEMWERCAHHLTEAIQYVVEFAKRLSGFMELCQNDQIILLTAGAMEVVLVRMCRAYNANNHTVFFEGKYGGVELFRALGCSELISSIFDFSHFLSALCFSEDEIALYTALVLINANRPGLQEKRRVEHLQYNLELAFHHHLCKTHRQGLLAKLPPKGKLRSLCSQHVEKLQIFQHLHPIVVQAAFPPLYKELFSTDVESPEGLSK
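Read-out: Photinus luciferase luminescence; inhibitors lower reporter signal. Insect Schneider cells with Gal4-ROR gamma fusion under metallothionein promoter, UAS reporter; 700 uM final copper sulfate induction, 20 hr, ambient temperature.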
Hits are given with their value; . = inactive; ? = inconclusive; / = not tested or not shown; [ ] = dose if it differs, or a comment. Unless noted, calls follow the shape of the dose curve; as a rule, active = well fitted curve in the direction sought with a large enough effect; inconclusive = small, poorly fitted or top-dose-only effect, or another doubt; inactive = no such curve, though single readings can be large; an effect the other way counts as inactive or inconclusive.

SMILES	DT40 TDP1 no CPT	TDP1 cell CPT	IL-1B inflam inh	VP16 counter	LDHA block	RORgamma inh
C/C(=N\NC(=O)c1cccc(S(=O)(=O)N2CCOCC2)c1)c1cc2ccccc2o1	?	?	.	.	.	.
O=C1CCC/C1=C\c1ccccc1	.	.	.	.	.	.
Oc1ccc(-c2nnc(Nc3cccc(O)c3)c3ccccc23)cc1	.	.	.	.	.	.
Cc1nc(C)c(-c2nnc(-c3ccccc3Cl)o2)cc1C(=O)NN	.	.	.	.	.	.
Cc1ccccc1-c1nn(-c2ccccc2)cc1C(=O)NCC(c1ccco1)N1CCCC1 (stereo unspecified)	18µM	21µM	?	/	.	/
CCOc1ccccc1N1CCN(C(=O)C2c3ccccc3Oc3ccccc32)CC1	23.1µM	23.1µM	.	.	.	.
c1csc(COc2ccccc2CNC2CCCCC2)c1	?	?	-73	.	.	.
CN(C)c1ccc2ncccc2c1	/	/	/	/	.	/
NS(=O)(=O)c1ccc(NCS(=O)(=O)O)cc1	/	/	/	/	.	/
CCOC(=O)c1cc(-c2ccc(F)cc2)n(CCC(=O)Nc2nc3ccc(OC)cc3s2)c1C	16µM	18µM	/	/	.	/
CNC(=O)c1cc(=O)n(CC(=O)Nc2ccc(C(C)=O)cc2)c2ccccc12	/	/	/	/	.	/
NC(Cc1ccc(Cl)cc1)c1csc(NC(=O)NCCc2ccccc2)n1 (stereo unspecified)	?	23.1µM	.	/	.	/
O=C(Nc1ccc(-c2noc(-c3ccccc3Br)n2)cc1)c1ccco1	/	/	/	/	.	/
OCC1CCN(Cc2cn(Cc3ccccc3)nc2-c2cc3ccccc3o2)CC1	?	?	-56	.	.	.
CCN(CC)C(=O)[C@H]1C[C@H](CC(=O)NCCCOC)C(=O)N2CCc3c([nH]c4cc(-c5ccco5)ccc34)[C@]12C	18µM	15µM	.	/	.	/
COc1ccc(-n2c(C)cc(/C=N/Nc3nnc(C)n3N)c2C)cc1	16.4µM	23.1µM	-81.5	?	.	?
Fc1ccccc1Cn1cc(C(=S)N2CCOCC2)c2ccccc21	16µM	?	.	.	.	?
COc1ccccc1CNC(=O)CSc1ccc(C(=O)Nc2ccccc2OC)cc1[N+](=O)[O-]	9.2µM	9.2µM	.	.	.	.
Cc1ccc(CCN=c2c([N+](=O)[O-])nn(-c3ccccc3)n2O)cc1	?	?	?	.[10 µM]	.	.
CCC(=O)NC(c1cccs1)c1cc(Cl)c2cccnc2c1O (stereo unspecified)	3.26µM	4.61µM	.	.	.	.
Cc1c(Cl)cccc1NC(=O)CSCC(N)=O	.	.	.	.	.	.
CCCNC1=C(N(C(C)=O)c2cccc(F)c2)C(=O)c2ccccc2C1=O	2.06µM	2.59µM	-84.5	?	.	?
COc1ccc(C=O)cc1COc1ccc(Cl)cc1[N+](=O)[O-]	20.6µM	?	.	.	.	.
CC(=O)C1=CCC(c2ccco2)N(S(=O)(=O)c2ccc(C)cc2)C1 (stereo unspecified)	?	?	.	/	.	/
Cc1cccc(-c2cc(C(=O)NC3CCCC3)c3ccccc3n2)c1	/	/	/	/	.	/
CCOc1ccc(NC(=O)CSc2nc3c(oc4ccccc43)c(=O)n2-c2cc(C)cc(C)c2)cc1	.	.	/	/	.	/
CCc1c(C)c2ccc(O)c(CN3CCN(c4ccccc4)CC3)c2oc1=O	21µM	15µM	/	/	.	/
